# Records with an inconclusive call do not appear. Entries that show only a call come without a potency. The source made the active and inactive calls. Calls come from the whole dose curve; as a rule, active = well fitted curve in the direction sought with a large enough effect; inconclusive = small, poorly fitted or top-dose-only effect, or another doubt; inactive = no such curve, though single readings can be large; an effect the other way counts as inactive or inconclusive.
# Assays:
# [1] = Quantitative High-Throughput drug screen in 47 multiple myeloma cell lines against the NCATS MIPE library collection: AMO1_DSMZ cell viability assay (AID 1918927; note: nearly all actives have a fitted effect of over 30% in size; note: potency is the fitted concentration of half-maximal effect)
# Method in brief: (§1)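 Relative luminescence from CellTiter-Glo served as the viability signal, referenced to DMSO-treated (100%) and cell-free medium (0%) controls. Treatment lasted 48 hours at 37C with 500 cells per well.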
# [2] = Quantitative High-Throughput drug screen in 47 multiple myeloma cell lines against the NCATS MIPE library collection: ARD_JJKsccE7 cell viability assay (AID 1918929; note: potency is the fitted concentration of half-maximal effect)
# Method in brief: as §1
# [3] = Quantitative High-Throughput drug screen in 47 multiple myeloma cell lines against the NCATS MIPE library collection: Karpas620_DSMZ cell viability assay (AID 1918959); note: nearly all actives have a fitted effect of over 30% in size; note: potency is the fitted concentration of half-maximal effect
# Method in brief: (§2)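 Myeloma cells (500 per well) were exposed to MIPE 4.0 compounds by pin transfer and incubated 48 hours at 37C, 5% CO2. Viability was read as ATP by CellTiter-Glo luminescence, normalised to DMSO (100%) and media-only (0%) wells.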
# [4] = Quantitative High-Throughput drug screen in 47 multiple myeloma cell lines against the NCATS MIPE library collection: KMM1_JCRB cell viability assay (AID 1918960); note: nearly all actives have a fitted effect of over 30% in size; note: potency is the fitted concentration of half-maximal effect
# Method in brief: (§3)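 500 cells/well; MIPE 4.0 library pinned in; 48 h, 37 °C, 5% CO2; CellTiter-Glo ATP luminescence. Controls: DMSO = 100% viability, medium only = 0%.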
# [5] = Quantitative High-Throughput drug screen in 47 multiple myeloma cell lines against the NCATS MIPE library collection: JIM1_ECACC cell viability assay (AID 1918964; note: potency is the fitted concentration of half-maximal effect)
# Method in brief: as §1
# [6] = Quantitative High-Throughput drug screen in 47 multiple myeloma cell lines against the NCATS MIPE library collection: INA6_PLB cell viability assay (AID 1918965; note: nearly all actives have a fitted effect of over 55% in size; note: potency is the fitted concentration of half-maximal effect)
# Method in brief: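 CellTiter-Glo ATP luminescence gave viability after 48 h compound treatment at 37C of 500 multiple myeloma cells per well. Normalisation used DMSO-only wells as 100% and media-only wells as 0% viability; primary qHTS of approved and investigational drugs.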
# [7] = Quantitative High-Throughput drug screen in 47 multiple myeloma cell lines against the NCATS MIPE library collection: Karpas25_ECACC cell viability assay (AID 1918968; note: nearly all actives have a fitted effect of over 35% in size; note: potency is the fitted concentration of half-maximal effect)
# Method in brief: as §1
# [8] = Quantitative High-Throughput drug screen in 47 multiple myeloma cell lines against the NCATS MIPE library collection: KMS27_JCRB cell viability assay (AID 1918970); note: nearly all actives have a fitted effect of over 30% in size; note: potency is the fitted concentration of half-maximal effect
# Method in brief: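 ATP-based viability (CellTiter-Glo luminescence) is measured in cells treated 48 h with approved and investigational drugs at 37 °C. Controls are DMSO-only wells for full viability and media-only wells for none.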
# [9] = Quantitative High-Throughput drug screen in 47 multiple myeloma cell lines against the NCATS MIPE library collection: Delta47_JCRB cell viability assay (AID 1918925; note: nearly all actives have a fitted effect of over 45% in size; note: potency is the fitted concentration of half-maximal effect)
# Method in brief: as §1
# [10] = Quantitative High-Throughput drug screen in 47 multiple myeloma cell lines against the NCATS MIPE library collection: JIM3_ECACC cell viability assay (AID 1918963; note: nearly all actives have a fitted effect of over 35% in size; note: potency is the fitted concentration of half-maximal effect)
# Method in brief: as §2
# [11] = Quantitative High-Throughput drug screen in 47 multiple myeloma cell lines against the NCATS MIPE library collection: EJM_DSMZ cell viability assay (AID 1918926; note: nearly all actives have a fitted effect of over 30% in size; note: potency is the fitted concentration of half-maximal effect)
# Method in brief: as §1
# [12] = Quantitative High-Throughput drug screen in 47 multiple myeloma cell lines against the NCATS MIPE library collection: H1112_PLB cell viability assay (AID 1918967; note: nearly all actives have a fitted effect of over 30% in size; note: potency is the fitted concentration of half-maximal effect)
# Method in brief: as §1
# [13] = Quantitative High-Throughput drug screen in 47 multiple myeloma cell lines against the NCATS MIPE library collection: JJN3_DSMZ cell viability assay (AID 1918966; note: nearly all actives have a fitted effect of over 50% in size; note: potency is the fitted concentration of half-maximal effect)
# Method in brief: as §1
# [14] = Quantitative High-Throughput drug screen in 47 multiple myeloma cell lines against the NCATS MIPE library collection: KHM11_PLB cell viability assay (AID 1918962); note: nearly all actives have a fitted effect of over 35% in size; note: potency is the fitted concentration of half-maximal effect
# Method in brief: as §2
# [15] = Quantitative High-Throughput drug screen in 47 multiple myeloma cell lines against the NCATS MIPE library collection: ARP1_JJKsccF8 cell viability assay (AID 1918928; note: nearly all actives have a fitted effect of over 40% in size; note: potency is the fitted concentration of half-maximal effect)
# Method in brief: as §3
# [16] = Quantitative High-Throughput drug screen in 47 multiple myeloma cell lines against the NCATS MIPE library collection: FR4_PLB cell viability assay (AID 1918924; note: nearly all actives have a fitted effect of over 35% in size)
# Method in brief: as §2
SMILES,Potency [1],Potency [2],Potency [3],Potency [4],Potency [5],Potency [6],Potency [7],Potency [8],Potency [9],Potency [10],Potency [11],Potency [12],Potency [13],Potency [14],Potency [15],Potency [16]
Clc1ccc(C(Cn2ccnc2)OCc2ccc(Sc3ccccc3)cc2)c(Cl)c1 (stereo not given),20.9 µM (active),26.4 µM (active),18.7 µM (active),20.9 µM (active),20.9 µM (active),26.4 µM (active),18.7 µM (active),18.7 µM (active),,,,,,,,
COCCCN1CCC(NC(=O)c2cc(Cl)c(N)c3c2OCC3)CC1,14.8 µM (active),20.9 µM (active),,20.9 µM (active),16.6 µM (active),18.7 µM (active),,18.7 µM (active),18.7 µM (active),18.7 µM (active),,,,,,
CC(=O)N1CCN(c2ccc(OC[C@H]3CO[C@](Cn4ccnc4)(c4ccc(Cl)cc4Cl)O3)cc2)CC1,7.43 µM (active),,5.26 µM (active),5.26 µM (active),inactive,,,,18.7 µM (active),11.8 µM (active),8.33 µM (active),8.33 µM (active),,,,
Oc1ccc(-c2nc(-c3ccc(F)cc3)c(-c3ccncc3)[nH]2)cc1,inactive,inactive,inactive,inactive,,14.8 µM (active),7.43 µM (active),,5.9 µM (active),14.8 µM (active),,8.33 µM (active),9.35 µM (active),,,
CCOC(=O)C(C)Oc1cccc2c(=O)n(CC(=O)Nc3ccc4c(c3)OCCO4)ccc12 (stereo not given),16.6 µM (active),inactive,inactive,13.2 µM (active),inactive,inactive,,inactive,,,inactive,inactive,,inactive,,
Cc1cc(Cl)ccc1OCCCC(=O)NO,,20.9 µM (active),,,,7.43 µM (active),2.96 µM (active),,2.96 µM (active),9.35 µM (active),0.296 µM (active),7.43 µM (active),0.372 µM (active),11.8 µM (active),,
CC1(C)NC(=O)N(c2ccc([N+](=O)[O-])c(C(F)(F)F)c2)C1=O,inactive,,inactive,inactive,0.235 µM (active),3.32 µM (active),,inactive,,,,11.8 µM (active),,inactive,,
C[C@@H](N)C1CCC(C(=O)Nc2ccncc2)CC1 (stereo not given in full),inactive,,inactive,inactive,,18.7 µM (active),26.4 µM (active),,,,inactive,14.8 µM (active),inactive,,,
O=C(NCC1CCCCN1)c1cc(OCC(F)(F)F)ccc1OCC(F)(F)F (stereo not given),3.32 µM (active),3.72 µM (active),1.32 µM (active),2.64 µM (active),1.87 µM (active),13.2 µM (active),9.35 µM (active),0.526 µM (active),8.33 µM (active),8.33 µM (active),inactive,8.33 µM (active),inactive,9.35 µM (active),,
COc1c2occc2cc2ccc(=O)oc12,inactive,,inactive,inactive,inactive,,,inactive,inactive,inactive,inactive,inactive,,inactive,inactive,
c1ccc2[nH]c(-c3cscn3)nc2c1,inactive,,,inactive,,inactive,inactive,,inactive,inactive,,inactive,,,,
Clc1ccc(C(Cn2ccnc2)OCc2ccsc2Cl)c(Cl)c1 (stereo not given),18.7 µM (active),,,,,26.4 µM (active),20.9 µM (active),,,,14.8 µM (active),,inactive,,,
Cc1c(C(=O)NN2CCCCC2)nn(-c2ccc(Cl)cc2Cl)c1-c1ccc(Cl)cc1,16.6 µM (active),,20.9 µM (active),23.5 µM (active),11.8 µM (active),,23.5 µM (active),,,23.5 µM (active),inactive,23.5 µM (active),20.9 µM (active),,,
CC(C)c1ccc2c(c1)c(SC(C)(C)C)c(CC(C)(C)C(=O)O)n2Cc1ccc(Cl)cc1,inactive,,inactive,inactive,inactive,,20.9 µM (active),,26.4 µM (active),,,,18.7 µM (active),inactive,,
CCc1nc(N)nc(N)c1-c1ccc(Cl)cc1,1.48 µM (active),,inactive,,inactive,10.5 µM (active),,,inactive,2.35 µM (active),inactive,,,inactive,,
Cc1ccc(S(=O)(=O)NC(=O)NN2CC3CCCC3C2)cc1 (stereo not given),23.5 µM (active),26.4 µM (active),,23.5 µM (active),,20.9 µM (active),26.4 µM (active),20.9 µM (active),18.7 µM (active),23.5 µM (active),,,23.5 µM (active),,26.4 µM (active),
O=C(CCc1ccc(O)cc1)c1c(O)cc(O)cc1O,0.59 µM (active),0.372 µM (active),1.32 µM (active),,,0.418 µM (active),0.187 µM (active),,0.118 µM (active),,,0.148 µM (active),,0.059 µM (active),1.32 µM (active),
NC(=O)Cc1cccc(C(=O)c2ccccc2)c1N,inactive,,inactive,inactive,,inactive,,inactive,inactive,inactive,inactive,,,inactive,,

SMILES,Potency [1],Potency [2],Potency [3],Potency [4],Potency [5],Potency [6],Potency [7],Potency [8],Potency [9],Potency [10],Potency [11],Potency [12],Potency [13],Potency [14],Potency [15],Potency [16]
O=c1c(O)c(-c2cc(O)c(O)c(O)c2)oc2cc(O)cc(O)c12,inactive,inactive,inactive,inactive,,,,inactive,inactive,inactive,inactive,inactive,20.9 µM (active),inactive,,
NNc1nncc2ccccc12,,inactive,inactive,inactive,,,,,,inactive,,inactive,,,,inactive
COc1cc(C(C)=O)ccc1OCCCN1CCC(c2noc3cc(F)ccc23)CC1,,,,,,14.8 µM (active),1.87 µM (active),,,inactive,inactive,inactive,,,,
O=C1NC(=O)C(c2ccccc2[N+](=O)[O-])=C1Nc1ccc(O)c(Cl)c1,,,inactive,,inactive,,13.2 µM (active),inactive,,,inactive,inactive,,,,
CC(C)[C@H](N)C(=O)OCCOCn1cnc2c(=O)[nH]c(N)nc21,26.4 µM (active),inactive,inactive,,,,inactive,,inactive,inactive,inactive,inactive,inactive,,,
S=c1nc[nH]c2nc[nH]c12,inactive,2.35 µM (active),inactive,4.69 µM (active),,1.87 µM (active),16.6 µM (active),7.43 µM (active),,16.6 µM (active),inactive,,,inactive,2.35 µM (active),
CC(C)Oc1ccc2c(=O)c(-c3ccccc3)coc2c1,inactive,,,,inactive,,,,inactive,inactive,inactive,inactive,,inactive,,
COC(=O)C1=C(C)NC(C)=C(C(=O)OC(C)C)C1c1cccc2nonc12 (stereo not given),inactive,inactive,inactive,inactive,inactive,26.4 µM (active),5.26 µM (active),inactive,2.96 µM (active),,inactive,3.32 µM (active),,,inactive,
Cc1cccc(C)c1OCC(=O)N[C@@H](Cc1ccccc1)[C@@H](O)C[C@H](Cc1ccccc1)NC(=O)[C@H](C(C)C)N1CCCNC1=O,8.33 µM (active),,,6.62 µM (active),,,,,,20.9 µM (active),,16.6 µM (active),,inactive,,
NCCCCNCCCN,inactive,,18.7 µM (active),,,11.8 µM (active),18.7 µM (active),,23.5 µM (active),18.7 µM (active),23.5 µM (active),,2.96 µM (active),,16.6 µM (active),
O=C(O)c1cc(=O)c2c(OCC(O)COc3cccc4oc(C(=O)O)cc(=O)c34)cccc2o1,inactive,,,inactive,,,inactive,,,inactive,inactive,inactive,,,inactive,
COc1cc2nc(N3CCN(C(=O)C4CCCO4)CC3)nc(N)c2cc1OC (stereo not given),,,inactive,,,inactive,inactive,,inactive,inactive,inactive,inactive,inactive,inactive,,
Cc1cc2cc3c(C)cc(=O)oc3c(C)c2o1,,,23.5 µM (active),,,,20.9 µM (active),26.4 µM (active),20.9 µM (active),,5.9 µM (active),,5.26 µM (active),,,
Cc1ccc(C(=O)c2cc(O)c(O)c([N+](=O)[O-])c2)cc1,,20.9 µM (active),,,,,26.4 µM (active),,26.4 µM (active),,,,,,inactive,
CCCCCCCCOc1ccccc1C(=O)Nc1ccc(C(=O)OCC[N+](C)(CC)CC)cc1,inactive,inactive,5.9 µM (active),,,18.7 µM (active),9.35 µM (active),6.62 µM (active),18.7 µM (active),,,,,,,
Cn1c(NCCN(CCO)CCCc2ccc([N+](=O)[O-])cc2)cc(=O)n(C)c1=O,18.7 µM (active),,,,,,,,,,inactive,inactive,,,,
N=C(N)c1ccc2cc(OC(=O)c3ccc(N=C(N)N)cc3)ccc2c1,inactive,inactive,inactive,inactive,inactive,,9.35 µM (active),,,inactive,18.7 µM (active),inactive,,,,

# Reference: PubChem BioAssay (NCATS)
